Assay outcomes deposited in PubChem BioAssay by several laboratories.
CYP2C19 activ – human CYP2C19 activators, primary screen, biochemical, luminescence | activation factor at 5 µM | Cytochrome P450 2C19 (Homo sapiens), P33261 | 96,000 tested, under 10 active | recombinant CYP2C19, luciferin-H EGE luminescence; hits give high values; 0 = fully inhibited enzyme, 1 = untreated enzyme | AID 1025, 2008;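 active means activation factor of at least 2 at 5 µM in the primary screen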;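 further: 0 = wells with 2.5 mM tranylcypromine and 1 = vehicle-only wells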
Target sequence (P33261 whole entry, looked up): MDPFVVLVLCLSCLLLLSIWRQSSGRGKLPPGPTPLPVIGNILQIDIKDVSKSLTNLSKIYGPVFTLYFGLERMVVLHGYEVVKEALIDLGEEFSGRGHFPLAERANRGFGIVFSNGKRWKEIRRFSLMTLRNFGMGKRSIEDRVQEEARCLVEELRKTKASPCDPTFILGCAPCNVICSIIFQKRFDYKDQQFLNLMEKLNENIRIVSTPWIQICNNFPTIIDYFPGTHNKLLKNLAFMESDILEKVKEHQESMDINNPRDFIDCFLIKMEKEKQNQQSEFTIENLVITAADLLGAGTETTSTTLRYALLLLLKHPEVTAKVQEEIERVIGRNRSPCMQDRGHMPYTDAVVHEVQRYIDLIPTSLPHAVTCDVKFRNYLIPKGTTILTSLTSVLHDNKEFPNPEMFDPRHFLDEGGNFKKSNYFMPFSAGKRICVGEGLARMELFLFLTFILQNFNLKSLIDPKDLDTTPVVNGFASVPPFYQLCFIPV
CYP2C9 inhib – blockers of cytochrome P450 2C9 activity – biochemical, luminescence, ADME assay, primary screen | P11712 | CYP2C9 Supersomes, luciferin-H conversion | inhibition, % at 5 µM | hit rate 20% among 96,000;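 active means blocking of liver enzyme CYP2C9 beyond about 50% at 5 µM, limit read from the data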
Cav3 T inh – Cav3.2 calcium influx blockers – cell-based, Fluo-4 calcium fluorescence, FDSS, MLSMR library, primary screen. B-score at 10 µM. hit rate 4% among 100,000. Voltage-dependent T-type calcium channel subunit alpha-1H (Homo sapiens), O95180. Cav3.2-expressing cells; hits give low values;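 active means single-dose well whose peak fluorescence ratio is a statistical outlier from its plate by either plate-standardised score or position-corrected B-score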
CYP2C19 inh – blockers of cytochrome P450 2C19 activity – biochemical, luminescence, ADME assay, primary screen | CYP2C19 Supersomes, luciferin-H EGE luminescence, 30 min | inhibition, % at 5 µM | hit rate 21% among 96,000;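 active means CYP2C19 inhibition above a set limit at 5 µM in the primary screen, cut at about 50% in these data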;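 further: plate controls were negative control wells for no effect and 2.5 mM tranylcypromine positive control for full effect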
CYP2C9 activ – human CYP2C9 activators, primary screen, biochemical, luminescence; Cytochrome P450 2C9 (Homo sapiens), P11712; recombinant CYP2C9, luciferin-H conversion; hits give high values; factor 1 = untreated enzyme, 0 = blocked; activation factor at 5 µM; hit rate 1.4% among 96,000;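 active means activation factor of 2 or more for CYP2C9 at a 5 µM dose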;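 further: 0 = sulfaphenazole-blocked wells and 1 = vehicle-only wells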
Starred values were filed as active, the others as inactive; / = not tested or not shown. An excerpt weighted towards active compounds, which were near 27% of everything screened.

SMILES | CYP2C19 activ | CYP2C9 inhib | Cav3 T inh | CYP2C19 inh | CYP2C9 activ
CC1=CC(C)(C)N2C(=O)C3(N=C(N)NC(Nc4ccccc4)=N3)c3cc(C)cc1c32 (stereo not drawn) | 1 | 8 | -3.7* | 5 | 0.9
CCOC(=O)CSc1nc2sc3c(c2c(=O)[nH]1)CC(C)(CC)OC3 (stereo not drawn) | 0.8 | 12 | -0.9 | 16 | 0.9
CCN1C(=O)CC(NCc2ccc3c(c2)OCO3)C1=O (stereo not drawn) | 0.9 | -1 | -1.1 | 7 | 1
COc1ccc(S(=O)(=O)N2CCC(C(=O)NC3CC3)CC2)cc1Cl | 0.2 | -34 | 0.24 | 78* | 1.3
CCOc1ccc(NC(=O)c2ccccc2OCC(=O)c2ccccc2)cc1 | 0.4 | 88* | -0.8 | 61* | 0.1
CCc1nc(N2CCN(C(=O)c3ccccc3)CC2)c(C#N)c2c1COC(C)(C)C2 | 0.2 | 77* | -0.95 | 75* | 0.2
CC(=O)C1=C(C)NC(SCC(N)=O)=C(C#N)C1c1cccnc1 (stereo not drawn) | 1 | 4 | -0.18 | 4 | 1
Cc1cc(NC(=O)CN2CCN(c3ccc(O)cc3)CC2)no1 | 1 | -3 | 0.13 | -1 | 1
CCCC(=O)N1CCN(c2ccc([N+](=O)[O-])c(NC(C)c3ccccc3)c2)CC1 (stereo not drawn) | 0.4 | 70* | -6.3* | 63* | 0.3
COC(=O)C1=C(C)NC(=O)/C1=C\c1cc(C)n(-c2c(C)cccc2C)c1C | 0.6 | 56* | -0.79 | 44 | 0.4
COCCNC(=O)CN(C(=O)CCC(=O)Nc1cc(C)on1)c1cccc(C)c1C | 0.4 | 41 | 0.85 | 57* | 0.6
CC(C)CCN(C(=O)CNC(=O)c1ccco1)C(C(=O)NC1CCCCC1)c1ccco1 (stereo not drawn) | 0.3 | 51* | -0.2 | 70* | 0.5
CS(=O)(=O)N(CC(=O)NCC1CCCO1)Cc1ccc(Cl)cc1 (stereo not drawn) | 0.2 | 4 | 0.93 | 78* | 1
O=C(NCCN1CCN(c2ccccc2)CC1)c1ccc(NC(=O)C2CCCO2)cc1 (stereo not drawn) | 0.5 | -5 | 0.55 | 52* | 1.1
O=C(C1CC1)N1CCc2cc(Br)cc(S(=O)(=O)N3CCN(c4ccccn4)CC3)c21 | 0.3 | 95* | -3.2 | 72* | 0.1
Cc1nc2nc(C)c(CCC(=O)O)c(C)n2n1 | 1 | -7 | -0.83 | 4 | 1.1
O=C(c1ccccc1F)N1CCN(c2ncccn2)CC1 | 0.6 | 31 | 0.84 | 36 | 0.7
Cc1ccc(C2NNC(=O)C2NC(=O)c2ccccc2)cc1 (stereo not drawn) | 0.4 | 23 | 0.31 | 60* | 0.8
CN(C)CCCNc1cc(Cl)c(S(=O)(=O)N2CCCCC2)cc1C(=O)O | 1 | -3 | / | 2 | 1
O=S(=O)(c1cccc(C(F)(F)F)c1)N1CCC(O)(c2cccnc2)CC1 | 0.1 | -8 | -0.35 | 88* | 1.1
CN(c1ccccc1)S(=O)(=O)c1ccc(NC(=S)NC(=O)c2ccccc2)cc1 | 0.7 | 70* | -1.8 | 29 | 0.3
CCOC(=O)N1CCN(C(c2ccc(C)cc2)c2sc3nc(C)nn3c2O)CC1 (stereo not drawn) | / | / | -0.041 | / | /
O=C(COc1cccc2ccccc12)NNC(=O)C1CCCO1 (stereo not drawn) | 0.9 | -86 | -0.9 | 11 | 1.9
O=C(COC(=O)CCCc1c[nH]c2ccccc12)Nc1ccc2c(c1)OCO2 | 0.3 | 22 | -1 | 73* | 0.8
COc1ccc(-c2nnc(COc3ccc4ccccc4c3)o2)cc1OC | 0.5 | 35 | -1.5 | 47 | 0.6
SMILES | CYP2C19 activ | CYP2C9 inhib | Cav3 T inh | CYP2C19 inh | CYP2C9 activ
COC(=O)c1cccc(NC(=O)c2nn(C)c(=O)c3ccccc23)c1 | 0.7 | 55* | 0.016 | 28 | 0.5
O=C1CC(c2ccccc2)Cc2nc(NCc3ccco3)ncc21 (stereo not drawn) | 0.5 | 51* | / | 45 | 0.5
CCOC(=O)c1ccc(NC(=O)CNC(=O)c2ccccc2)cc1 | 0.8 | 8 | -0.054 | 16 | 0.9
Cc1csc(CCc2nc(C)cs2)n1 | 0.8 | 9 | 0.077 | 16 | 0.9
CCCCCCC(=O)N(O)C1CC(=O)N(c2ccc(Br)cc2)C1=O (stereo not drawn) | 0.5 | 32 | -0.94 | 52* | 0.7
CCOC(=O)C1=C2N(C)c3ccccc3N2CCC1=O | 1.1 | -10 | / | -8 | 1.1
COCc1[nH]nc2c1C(c1ccc(OC)cc1)C(C#N)=C(N)O2 (stereo not drawn) | 0.7 | 37 | 0.56 | 31 | 0.6
CCOC(=O)N1CCC2(CC1)C(C#N)=C(N)OC1=C2C(=O)CC(C)C1 (stereo not drawn) | 0.8 | 68* | 1.3 | 16 | 0.3
CC1(c2nnc(Cc3ccccc3)o2)CC(c2ccc(F)cc2)=NO1 (stereo not drawn) | / | / | 0.21 | / | /
O=C(NC1=NCCS1)c1csc2ccccc12 | 0.6 | -12 | 0.37 | 44 | 1.1
COc1ccc(C(=O)/C=C\c2ccc(NC(=O)c3cccs3)cc2)cc1 | 0.8 | 5 | -1.4 | 19 | 1
Clc1ccccc1CN(Cc1ccccc1)c1ncnc2nc[nH]c12 | 0.7 | 44 | -3.7* | 27 | 0.6
COC(=O)c1ccsc1NC(=O)c1ccc2c(c1)OCCO2 | / | / | 0.43 | / | /
O=c1cc(O)nc(SC23CC4CC(CC(C4)C2)C3)[nH]1 | 1.1 | 0 | 0.79 | -6 | 1
COc1ccc(C)cc1S(=O)(=O)N(C)CC(=O)NC1CCCCC1 | 0.8 | 7 | 0.49 | 22 | 0.9
OCCCc1nc2n(n1)C(c1cccs1)C=C(c1ccc(Br)cc1)N2 (stereo not drawn) | 1.1 | 11 | -7.9* | -8 | 0.9
CN(C)CCNC(=O)COc1cccc(Cl)c1 | 0.3 | 56* | / | 72* | 0.4
C#CCCOC(=O)N1C2=NC(C(=O)OC)=C(C(=O)OC)[C@@H]3N(Cc4ccccc4)c4ccccc4[C@]23C[C@H]1C(=O)OC | / | / | -3 | / | /
c1csc(-c2csc3nc(CN4CCOCC4)nc(NCc4ccc5c(c4)OCO5)c23)c1 | 0.2 | 84* | -7.6* | 79* | 0.2
Cc1ccc(N(CC(O)CN2CCCC2)S(=O)(=O)c2ccc(C)cc2)cc1 (stereo not drawn) | 0.9 | -2 | 0.77 | 10 | 1
CCCCCCCOC(=O)c1ccc(OC(=O)c2cccnc2)cc1 | 0.9 | 17 | 0.36 | 13 | 0.8
CC(NC(=O)c1ccccc1)c1nc2ccccc2n1Cc1ccccc1F (stereo not drawn) | 0.5 | 60* | / | 48 | 0.4
Cc1ccc(CNC(=O)Cc2cccs2)cc1 | 0.1 | -4 | 0.59 | 90* | 1
Cc1ccc(NC(=O)Cn2cc3c(n2)CCC(C)C3)cc1 (stereo not drawn) | 0.8 | 20 | -2 | 16 | 0.8
Cc1ccc(NC(=S)N2CCN(C3CCCCC3)CC2)cc1 | 0.9 | 2 | 2.3 | 10 | 1
